p53ts 32C tox: cytotoxicity in p53ts cells at permissive temperature; 130,000 compounds, 0.93% hits; H1299-p53A138V at 32C, ATP luminescence viability, 24 h; Potency, µM (doses to about 46.1 µM), for the others: top-dose activity change, negative = cytotoxicity, most hits filed as cytotoxic; AID 924;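 further: potency means the concentration at half of the fitted maximal effect; 0% = DMSO and -100% = full killing by reference compound; nearly all actives have a fitted effect of over 55% in size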
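Cells: H1299 p53ts (A138V), 600/well, pre-incubated 16–30 h at 37C. Cpd up to 46 uM, 24 h, 32C. Readout: ATPlite luminescence, 20 min RT. Normalization: DMSO vs tamoxifen 100 uM. AC50 by Hill equation.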
DNA Pol III inh: DNA polymerase III holoenzyme inhibition. reconstituted DNA polymerase III holoenzyme replication, biochemical. Potency, µM (series often up to 57.1 µM), for inactives: at the highest dose activity change, negative = inhibition. 71,000 compounds, 0.25% hits. AID 603; further: potency means the concentration at half of the fitted maximal effect; on the % scale 0 is the no-effect control and ±100 the full control effect
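Reconstituted *E. coli* holoenzyme (0.35 nM Pol III, 1 nM beta, 154 nM SSB, 2 nM primase) was preincubated with compound for 15 min at RT. Synthesis on 1.4 nM ssM13Gori ran 35 min, then was stopped with PicoGreen/EDTA and read as dsDNA fluorescence.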
p53ts 39C tox: cytotoxicity in p53ts cells at nonpermissive temperature. H1299-p53A138V viability at 39C, ATP luminescence, 24 h. AID 902. 130,000 compounds, 1.5% hits. Potency, µM (series often up to 46.1 µM), inactives show at the highest dose activity change, negative = cell killing, hits mostly cytotoxic; further: potency means the concentration at half of the fitted maximal effect; on the % scale 0 is the no-effect control and ±100 the full control effect; nearly all actives have a fitted effect of over 55% in size
YjeE inh: YjeE (TsaE) inhibition, E. coli | P0AF67 | purified YjeE enzyme, qHTS inhibition assay | Potency, µM | 71,000 compounds, 0.05% hits
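Fluorescence polarization of a BODIPY Texas Red–ADP probe (2 uM) bound to purified YjeE (10 uM) was read after 15 min room-temperature incubation with compounds. Loss of polarization marks inhibitors; ADP serves as titrated control.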
Tau filament bind: binders of human tau filaments. P10636. recombinant tau filaments, thioflavin S fluorescence, 15 h; filaments grown with octadecylsulfate alongside compound. Potency, µM (highest dose often 57.1 µM), for the others: top-dose activity change, negative = inhibition. 71,000 compounds, 2% hits;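 further: potency means the concentration at half of the fitted maximal effect; on the % scale 0 is the no-effect control and ±100 the full control effect; actives lower thioflavin S fluorescence by blocking filaments or displacing dye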
Target sequence (P10636 whole entry, looked up): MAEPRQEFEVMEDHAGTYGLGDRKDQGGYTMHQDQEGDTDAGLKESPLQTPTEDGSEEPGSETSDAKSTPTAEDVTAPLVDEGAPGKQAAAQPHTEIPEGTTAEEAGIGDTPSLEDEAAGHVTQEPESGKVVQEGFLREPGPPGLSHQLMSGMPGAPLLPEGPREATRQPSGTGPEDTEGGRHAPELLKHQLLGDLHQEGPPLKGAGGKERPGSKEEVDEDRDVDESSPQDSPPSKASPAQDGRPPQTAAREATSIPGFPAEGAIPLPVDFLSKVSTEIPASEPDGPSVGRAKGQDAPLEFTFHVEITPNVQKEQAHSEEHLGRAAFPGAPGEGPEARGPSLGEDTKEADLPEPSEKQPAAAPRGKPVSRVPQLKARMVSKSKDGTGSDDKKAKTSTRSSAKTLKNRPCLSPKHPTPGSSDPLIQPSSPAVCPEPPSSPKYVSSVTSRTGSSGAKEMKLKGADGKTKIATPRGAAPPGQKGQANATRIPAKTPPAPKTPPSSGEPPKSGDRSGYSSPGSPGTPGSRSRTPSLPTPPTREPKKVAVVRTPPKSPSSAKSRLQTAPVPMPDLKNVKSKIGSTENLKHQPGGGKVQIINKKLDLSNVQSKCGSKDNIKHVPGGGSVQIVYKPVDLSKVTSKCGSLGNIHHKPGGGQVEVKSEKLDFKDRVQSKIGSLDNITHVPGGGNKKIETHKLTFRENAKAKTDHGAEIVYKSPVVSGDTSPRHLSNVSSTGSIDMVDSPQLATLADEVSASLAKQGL
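His-tagged recombinant human tau (exons 2, 3, 10; 1 uM final) fibrillized with 30 uM sodium octadecylsulfate, 15 h at 37 C, in pH 7.4 HEPES buffer with 10 uM thioflavine S and 5 mM DTT. Reduced ThS fluorescence (450/510 nm) marks activity.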
ERK AVP inh: blocks ERK signaling stimulated by vasopressin; HEK293-V1b, vasopressin-stimulated pERK AlphaScreen; 72,000 compounds, 0.99% hits; AID 995; Potency, µM (series often up to 57.5 µM), without a hit: top-dose activity, negative = inhibition, most hits filed as inhibitors; further: potency means the concentration at half of the fitted maximal effect; on the % scale 0 is the no-effect control and ±100 the full control effect; nearly all actives have a fitted effect of over 55% in size
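Overnight-seeded V1b-HEK293 cells in 1% FBS got compound, then vasopressin (25 nM final, 5 min, 37C), then lysis buffer. AlphaScreen detection of phospho-ERK; activity normalized to basal and full-stimulation controls.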
* = called active by the depositor; i = inactive; u = inconclusive; x = no result shown; [ ] = dose if it differs, or a comment. A selection: hits, their analogues and other compounds. The true share with any hit is near 3.2%. The call rests on the fitted dose curve; in most records, active means well fitted curve in the direction sought with a large enough effect; inconclusive means small, poorly fitted or top-dose-only effect, or another doubt; inactive means no such curve, though single readings can be large; an effect the other way counts as inactive or inconclusive.

SMILES	p53ts 32C tox	DNA Pol III inh	p53ts 39C tox	YjeE inh	Tau filament bind	ERK AVP inh
COc1ccccc1N1CCN(C(=O)c2ccc3nc(-c4ccco4)c(-c4ccco4)nc3c2)CC1	-7%	-5%	-18%	i	3.2µM*	16µM*
CC(C)CCNC(=O)c1ccc2c(c1)nc1n2CCCCC1	16µM*	x	3.2µM*	x	x	x
COc1ccc2c(c1)c(=O)oc1cc(OCC(=O)N3CCC(C)CC3)ccc12	-22%	u	-25%	i	29%	u
CCN(CC)c1ccc2cc(-c3nc4sc5c(c4c(=O)[nH]3)CCC(C(C)(C)C)C5)c(=O)oc2c1 (stereo not given)	-12%	x	11%	x	x	x
O=C(CSc1nc2c(oc3ccccc32)c(=O)[nH]1)Nc1cccc(Cl)c1	10µM*	x	7.9µM*	x	x	x
Cc1cccc(NC(=O)Cn2nnc(-c3cccs3)n2)c1C	13%	-3%	-26%	i	13µM*	-19%
NC(=O)c1sc2nc3c(c(-c4ccco4)c2c1N)CCC3	11%	-4%	17%	i	16µM*	-36%
Clc1ccccc1-c1ccc(/C=N/n2cnnc2)o1	5%	3%	-3%	i	-3%	u
FC(F)C(F)(F)C1=CC(c2ccccc2)=NCCN1	-8%	3%	6%	i	13µM*	-11%
COc1ccc(Nc2ccnc3ccccc23)cc1	2%	-2%	10%	i	7.9µM*	-17%
COCCn1c(C)cc(C(=O)CSc2ccc(NC(C)=O)cc2)c1C	u	1%	13µM*	i	-12%	-4%
O=C(O)c1cc(S(=O)(=O)Nc2cccc(Cl)c2)ccc1O	-2%	x	-11%	x	x	x
O=S1(=O)N=C(Nc2ccc(N3CCOCC3)cc2)c2ccccc21	-13%	3%	-12%	i	-13%	-13%
CCOc1ccc(-c2cc(C(=O)NCCc3ccc(Cl)cc3)c3ccccc3n2)cc1	-27%	x	u	x	x	x
CCOc1ccccc1N1Cc2cc(C)c(C)cc2C1	2%	-2%	10%	i	7.9µM*	-4%
CCCCS(=O)(=O)c1nc(-c2ccc(Br)cc2)cc(-c2ccccc2)c1C#N	2µM*	x	u	x	x	x
Nc1ccc(N=Nc2ccc(-c3ccc(O)cc3)cc2)c2ccc(S(=O)(=O)O)cc12	1%[9.22 µM]	-9%[11.4 µM]	3%[9.22 µM]	i	2.5µM*	-10%[11.5 µM]
COc1ccc(NC2=Nc3ccccc3CC2)cc1	-12%	-3%	-22%	i	5%	-24%
O=C(Nc1ccc(F)c(F)c1)c1cc(S(=O)(=O)NC2CCCCCC2)ccc1F	-13%	x	-14%	x	x	x
Cc1cccc(-n2ncc3c(N4CCCCCC4)ncnc32)c1	u	x	4µM*	x	x	x
CC(C)C(c1nnnn1Cc1ccco1)N1CCN(c2nc3ccccc3s2)CC1 (stereo not given)	u	-2%	u	i	14%	2µM*
COc1ccc(CSc2nc3ncccc3[nH]2)cc1	16µM*	x	x	x	x	x
c1ccc2c[n+](CCCC[n+]3ccc4ccccc4c3)ccc2c1	2%[9.22 µM]	-12%[11.4 µM]	12%[9.22 µM]	i	3.2µM*	11%[11.5 µM]
CCOC(=O)c1cccc(NC(=O)CC2C(=O)N(c3ccccc3)C(=O)N2Cc2ccco2)c1 (stereo not given)	1%	x	-2%	x	x	x
CO[C@H]1COC(=O)[C@H](C)NC(=O)[C@@H](C)COC(=O)[C@H]2CCCN2C(=O)C/C=C\[C@H]1C	4%[9.22 µM]	x	-3%[9.22 µM]	x	x	8%[11.5 µM]
SMILES	p53ts 32C tox	DNA Pol III inh	p53ts 39C tox	YjeE inh	Tau filament bind	ERK AVP inh
CC(=O)n1nc(-c2ccco2)nc1SCc1ccccc1	13µM*	u	u	i	25µM*	u
O=C(Nc1cccc(F)c1)c1cccc(S(=O)(=O)N2CCOCC2)c1	-2%	-2%	13%	i	-10%	-14%
O=C(CN1CCN(c2nc(-c3ccc(Cl)cc3)cs2)CC1)NCc1ccco1	-7%	2%	-22%	i	3%	32µM*
COc1ccc(OC)c(S(=O)(=O)n2ccnc2)c1	4%	-6%	6%	i	-8%	x
CCS(=O)(=O)c1ncc(Cl)c(C(=O)NCc2ccccc2)n1	u	x	13µM*	x	x	x
O=C(CS(=O)(=O)c1ccccc1)Nc1nc(-c2ccccc2)cs1	8%	-5%	0%	i	-13%	40µM*
CCCCN(C)CCNC(=O)C1CCN(c2nc3ccc(CC)cc3s2)CC1	10µM*	x	16µM*	x	x	x
O=C(Nc1ccc2c(c1)OCCO2)c1ccc(S(=O)(=O)N2CCCCC2)cc1	-1%	-1%	-9%	i	u	12%
CCOC(=O)C1CCCN(c2nc3ccccc3nc2C(C#N)C(=O)NCc2ccccc2)C1 (stereo not given)	3%	10%	-4%	i	-7%	10%
COc1ccc(C(C(=O)NCc2ccccc2)N(C(=O)Cn2nnc3ccccc32)c2ccc(F)cc2)cc1 (stereo not given)	3%	x	19%	x	x	x
O=C(NCc1ccccc1)c1nc(S(=O)(=O)Cc2ccccc2)ncc1Cl	u	x	7.9µM*	x	x	x
Cn1c(CN2CCCCC2)nc2cc(NC(=O)c3cccc(Br)c3)ccc21	-20%	x	-19%	x	x	x
Cc1cccn2c(=O)c3cc(C(=O)NC(C)C)n(C)c3nc12	4%	x	-8%	x	x	x
CC1CCN(c2nc(-c3ccncc3)nc3ccccc23)CC1	6%	2%	37%	i	5%	-30%
CCC(=O)n1nc(-c2ccco2)nc1SCc1ccccc1	u	-8%	u	i	-3%	-18%
COc1cc2ncnc(Nc3cccc(Cl)c3)c2cc1OC	-23%	-6%	u	i	u	20µM*
C=C1CC[C@@H](O)C/C1=C/C=C1\CCC[C@]2(C)[C@@H]1CC[C@H]2[C@@H](C)CCCC(C)C	x	1%	x	i	u	x
CCn1cc(C(=O)NCc2ccccc2OC)c(=O)c2cc(S(=O)(=O)N3CCCCC3)ccc21	10%	x	1%	x	x	x
CC(C)NC(=O)c1ccc(-n2c(-c3ccccc3)cc3c2CCCCC3)cc1	14%	x	-11%	x	x	x
COc1cccc(C(=O)N2c3ncnn3C3(CCCCC3)[C@@H]3CCCC[C@@H]32)c1	1%	x	19%	x	x	x
CN1CC(=O)Nc2cc(C(=O)O)ccc21	-1%	x	-25%	x	x	x
CCN(CC)CCCCNC(=O)c1ccc(Cc2nc3ccccc3[nH]2)cc1	-1%	x	6%	x	x	x
Cc1c(C(=O)NCCc2ccccc2)cccc1-n1cnc2cccnc21	10%	x	-9%	x	x	x
CCC(C)[C@@H](C(=O)Nc1ccc2c(c1)OCO2)N1Cc2ccccc2C1=O (stereo not given in full)	-1%	0%	2%	i	25µM*	u

Screens from PubChem.
